Measurements as given in PubChem BioAssay (EPA / NIEHS).
Activity calls are given as the source filed them. The calls were made as follows: active = hit-call score of the fitted dose curve at least 0.9, where 1 is the maximum; inactive = score below 0.9.

Columns and labels:
[1] = read-out: Tissue Factor, F3 (gene 2152); test: BSK_CASM3C_TissueFactor: BioMAP Diversity Plus: CASM3C Assay for Tissue Factor Biomarker Activity (AID 2283052); conditions: primary human coronary artery smooth muscle cells; actives raise or lower the signal;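 also: cell surface tissue factor protein level read by ELISA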
[2] = read-out: Interferon-gamma inducible Protein 10 (IP10), CXCL10 (gene 3627); test: BSK_hDFCGF_IP10: BioMAP Diversity Plus: hDFCGF Assay for Interferon-gamma inducible Protein 10 (IP10) Biomarker Activity (AID 2283053); conditions: primary human foreskin fibroblasts; actives raise or lower the signal
Outline: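 Primary foreskin fibroblasts, human; 24 h compound exposure; IP-10 by ELISA; bidirectional fit vs DMSO.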

[3] = read-out: Urokinase-type plasminogen activator receptor (uPAR), PLAUR (gene 5329); test: BSK_CASM3C_uPAR: BioMAP Diversity Plus: CASM3C Assay for Urokinase-type plasminogen activator receptor (uPAR) Biomarker Activity (AID 2283054); conditions: primary human coronary artery smooth muscle cells; actives raise or lower the signal;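 also: cell-surface uPAR protein level quantified by ELISA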
[4] = read-out: Vascular cell adhesion molecule 1 (VCAM1), VCAM1 (gene 7412); test: BSK_CASM3C_VCAM1: BioMAP Diversity Plus: CASM3C Assay for Vascular cell adhesion molecule 1 (VCAM1) Biomarker Activity (AID 2283055); conditions: primary human coronary artery smooth muscle cells; actives raise or lower the signal;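 also: VCAM-1 protein level quantified by ELISA on the cells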
[5] = read-out: Collagen III, COL3A1 (gene 1281); test: BSK_hDFCGF_CollagenIII: BioMAP Diversity Plus: hDFCGF Assay for Collagen III Biomarker Activity (AID 2283056); conditions: primary human foreskin fibroblasts; actives raise or lower the signal
Outline: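 Human foreskin primary fibroblasts were exposed to test chemicals for 24 h, after which collagen III was quantified by ELISA. Activity was fitted bidirectionally against DMSO as negative control and baseline.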

[6] = read-out: Epidermal growth factor receptor (EGFR), EGFR (gene 1956); test: BSK_hDFCGF_EGFR: BioMAP Diversity Plus: hDFCGF Assay for Epidermal growth factor receptor (EGFR) Biomarker Activity (AID 2283057); conditions: primary human foreskin fibroblasts; actives raise or lower the signal
Outline: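 hDFCGF system, primary human foreskin fibroblasts; compound 24 h; EGFR measured by ELISA; DMSO = negative control/baseline; bidirectional fitting.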

[7] = read-out: Interleukin-8 (IL8), CXCL8 (gene 3576); test: BSK_hDFCGF_IL8: BioMAP Diversity Plus: hDFCGF Assay for Interleukin-8 (IL8) Biomarker Activity (AID 2283058); conditions: primary human foreskin fibroblasts; actives raise or lower the signal
Outline: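 hDFCGF human dermal fibroblasts; 24 h chemical exposure; IL-8 by ELISA; bidirectional curve fit vs DMSO baseline; gain or loss of signal scored.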

[8] = BSK_hDFCGF_Proliferation: Cell Proliferation Assessment in the BioMAP Diversity Plus: hDFCGF Assay (AID 2283059); conditions: primary human foreskin fibroblasts;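 also: curves fitted for both rise and fall of signal versus DMSO baseline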
Outline: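 Total protein read at 560 nm after 0.1% SRB staining of TCA-fixed human skin fibroblasts, […]. Activity is fitted in both directions relative to DMSO as baseline.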

[9] = BSK_hDFCGF_SRB: Viability Assessment in the BioMAP Diversity Plus: hDFCGF Assay (AID 2283061); conditions: primary human foreskin fibroblasts;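 also: cells exposed to compound for 24 h before the read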
Outline: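 Human foreskin primary fibroblasts were treated with compound and assessed 24 h after dosing. Total protein was measured by sulforhodamine B staining (0.1% SRB after 10% TCA fixation, 560 nm read) as a cytotoxicity marker, with bidirectional fitting against DMSO baseline.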

[10] = read-out: Macrophage colony-stimulating factor (MCSF), CSF1 (gene 1435); test: BSK_hDFCGF_MCSF: BioMAP Diversity Plus: hDFCGF Assay for Macrophage colony-stimulating factor (MCSF) Biomarker Activity (AID 2283060); conditions: primary human foreskin fibroblasts; actives raise or lower the signal
Outline: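 Human foreskin primary fibroblasts were treated with test chemical for 24 h, and M-CSF was then measured by ELISA. Data were fitted bidirectionally against DMSO as the negative control and activity baseline.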

Measured: AC50

Oc1ccc(O)cc1
active: [2] 20.6 µM | [4] 9.44 µM | [5] 20 µM | [7] 31.5 µM | [8] 0.465 µM | [9] 12 µM
inactive: [1] | [3] | [6]

O=C(O)CN(CC(=O)O)CC(=O)O
not listed: [10]
inactive: all other assays above

Cc1cc(SC2=C(O)C[C@@](CCc3ccc(N)cc3)(C(C)C)OC2=O)c(C(C)(C)C)cc1CO
not listed: [10]
inactive: all other assays above

CC(=O)CC(c1ccccc1)c1c(O)c2ccccc2oc1=O (stereo unspecified)
not listed: [10]
inactive: all other assays above

Nc1nc(=S)c2[nH]cnc2[nH]1
active: [5] 26.1 µM | [8] 14 µM
not listed: [10]
inactive: all other assays above

C/C=C/C=C/C(=O)O
not listed: [10]
inactive: all other assays above

NC1CCCCC1
not listed: [10]
inactive: all other assays above

CN(C)CCCN(C)CCCN(C)C
not listed: [10]
inactive: all other assays above

O=C1OC(c2ccc(O)cc2)(c2ccc(O)cc2)c2ccccc21
active: [5] 30.2 µM | [6] 20 µM
not listed: [8]
inactive: all other assays above

S=c1[nH]c2ccccc2s1
active: [5] 6.58 µM
not listed: [10]
inactive: all other assays above

CCCC[C@H]1CN(CC2CCOCC2)C(=O)OC12CCN(C1(C)CCN(C(=O)c3c(C)ncnc3C)CC1)CC2
not listed: [8]
inactive: all other assays above

O=C(O)c1[nH]n(-c2ccc(S(=O)(=O)O)cc2)c(=O)c1N=Nc1ccc(S(=O)(=O)O)cc1
not listed: [8]
inactive: all other assays above

CO[C@@H]1COCC[C@@H]1N[C@@H]1CC[C@@](C(=O)N2CCc3ncc(C(F)(F)F)cc3C2)(C(C)C)C1
not listed: [8]
inactive: all other assays above

CCCCCCC(C=O)=Cc1ccccc1
active: [2] 32.6 µM | [5] 30.1 µM | [9] 31.5 µM
not listed: [8]
inactive: all other assays above

COc1ccc(OC(F)(F)F)cc1CN[C@H]1CCCN[C@H]1c1ccccc1
not listed: [8]
inactive: all other assays above

N[C@@H](Cc1c[nH]c2ccccc12)C(=O)O
not listed: [8]
inactive: all other assays above

CC(C)(C)c1ccccc1
not listed: [10]
inactive: all other assays above

NC=O
not listed: [8] | [10]
inactive: all other assays above

CCOCCOCCO
not listed: [8] | [10]
inactive: all other assays above

Cc1occc(=O)c1O
not listed: [8] | [10]
inactive: all other assays above

CCCCC(CC)CO (stereo unspecified)
not listed: [8] | [10]
inactive: all other assays above

CC1(C)C(=O)NC(=O)N1CO
not listed: [8] | [10]
inactive: all other assays above

COC(=O)CCCC(=O)OC
not listed: [8] | [10]
inactive: all other assays above

CCCCOC(=O)CCCCC(=O)OCCCC
not listed: [8]
inactive: all other assays above

O=C(O)CC(O)(CC(=O)O)C(=O)O
not listed: [8] | [10]
inactive: all other assays above

CN(C)CCCN1c2ccccc2Sc2ccc(Cl)cc21
inactive: [1] | [4]
active: [2] 26.1 µM | [3] 20 µM | [7] 31.4 µM | [10] 22.1 µM | [9] 31.9 µM

C/C=C/c1ccc(OC)cc1
not listed: [8] | [10]
inactive: all other assays above

CCCCCCCC(=O)OC
not listed: [8]
inactive: all other assays above

COC(=O)[C@H]1[C@H]2C[C@@H]3c4[nH]c5cc(OC)ccc5c4CCN3C[C@H]2C[C@@H](OC(=O)c2cc(OC)c(OC)c(OC)c2)[C@@H]1OC
active: [8] 16.9 µM
not listed: [5] | [10]
inactive: all other assays above

CC(C)c1cccc(C(C)C)c1NC(=O)NS(=O)(=O)c1cc(C(C)(C)O)co1
not listed: [8] | [10]
inactive: all other assays above

Oc1ccccc1O
active: [2] 14.1 µM | [4] 5.64 µM | [5] 10.2 µM | [10] 13.3 µM
not listed: [8]
inactive: all other assays above

O=C1CCCCC1
not listed: [8] | [10]
inactive: all other assays above

c1ccc2occc2c1
not listed: [8] | [10]
inactive: all other assays above

Cc1ccc(-c2cc(C(F)(F)F)nn2-c2ccc(S(N)(=O)=O)cc2)cc1
active: [1] 36.7 µM | [3] 30.4 µM | [4] 29.9 µM
not listed: [8] | [10]
inactive: all other assays above

CC(=O)S[C@H](C(=O)N[C@H]1Cc2ccccc2[C@H]2CCC[C@@H](C(=O)O)N2C1=O)C(C)C
not listed: [8]
inactive: all other assays above

CCCCC(CC)COC(=O)CCCCCCCC(=O)OCC(CC)CCCC (stereo unspecified)
not listed: [8]
inactive: all other assays above

O=C1NC(=O)C(c2ccccc2)(c2ccccc2)N1
not listed: [3] | [10]
inactive: all other assays above

O=C(NS(=O)(=O)/C=C/c1cccs1)c1ccc(F)cc1Br
active: [1] 0.061 µM | [2] 30.9 µM
not listed: [8] | [10]
inactive: all other assays above

CCCCC(CC)COP(=O)(OCC(CC)CCCC)OCC(CC)CCCC (stereo unspecified)
not listed: [8] | [10]
inactive: all other assays above

CC(C)OC(=O)C(C)(C)Oc1ccc(C(=O)c2ccc(Cl)cc2)cc1
active: [2] 12.9 µM | [3] 5.38 µM | [4] 5 µM | [5] 8.9 µM
not listed: [8]
inactive: all other assays above

CCCCCCCCCCCCCCOS(=O)(=O)O
active: [2] 8.52 µM | [5] 7.78 µM | [6] 12.2 µM | [7] 12.4 µM | [9] 10.1 µM
inactive: [1] | [3] | [4]

O=C(N[C@@H](c1ccccc1)[C@@H]1CCCCN1)c1cccc(C(F)(F)F)c1Cl
active: [2] 10.5 µM
not listed: [8]
inactive: all other assays above

CCCC(=O)O
not listed: [8]
inactive: all other assays above

CC(C)NCC(O)c1ccc(O)c(O)c1 (stereo unspecified)
not listed: [8] | [10]
inactive: all other assays above

CN(C)C(=O)NC1(c2ccccc2)CCN(CCC[C@]2(c3ccc(Cl)c(Cl)c3)CCCN(C(=O)c3ccccc3)C2)CC1
not listed: [8] | [10]
inactive: all other assays above

CCCCCCCCCCCCCCCCO
not listed: [8]
inactive: all other assays above

O=Cc1ccccc1C=O
not listed: [8] | [10]
inactive: all other assays above
